PostGolgi yeast: growth inhibition of a yeast mutant, post-Golgi transport screen; 0.9% of 98,000 active; AID 739; post-Golgi transport phenotypic cell assay; inhibition, % at 10 µM;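 note: yeast cells grown in 1536-well plates; yeast grown about 18 h at 30C before absorbance read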
CYP2C9 inhib: inhibitors of human CYP2C9 | CYP2C9 Supersomes, luciferin-H conversion, luminescence | inhibition, % at 5 µM | 20% of 96,000 active;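 active = blocking of liver enzyme CYP2C9 beyond about 50% at 5 µM, limit read from the data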
Target sequence (P11712 whole entry, looked up): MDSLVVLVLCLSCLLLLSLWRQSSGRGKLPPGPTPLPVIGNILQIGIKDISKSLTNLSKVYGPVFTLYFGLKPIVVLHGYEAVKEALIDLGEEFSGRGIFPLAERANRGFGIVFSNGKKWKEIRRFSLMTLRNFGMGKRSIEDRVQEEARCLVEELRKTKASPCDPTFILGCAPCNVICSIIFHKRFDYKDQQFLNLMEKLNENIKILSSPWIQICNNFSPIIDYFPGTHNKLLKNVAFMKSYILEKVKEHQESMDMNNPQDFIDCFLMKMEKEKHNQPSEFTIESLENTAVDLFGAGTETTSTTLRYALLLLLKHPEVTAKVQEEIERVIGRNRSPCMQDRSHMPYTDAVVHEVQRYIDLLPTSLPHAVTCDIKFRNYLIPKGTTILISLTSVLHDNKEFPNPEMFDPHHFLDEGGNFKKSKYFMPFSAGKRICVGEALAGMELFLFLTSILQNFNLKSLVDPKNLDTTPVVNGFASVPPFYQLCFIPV
CYP2C19 inh: human CYP2C19 inhibition | 21% of 96,000 active | inhibition, % at 5 µM | CYP2C19 Supersomes, luciferin-H EGE luminescence, 30 min | P33261;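 active = CYP2C19 inhibition above a set limit at 5 µM in the primary screen, cut at about 50% in these data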
CYP2C19 activ: increases human CYP2C19 enzyme activity; AID 1025; recombinant CYP2C19, luciferin-H EGE luminescence; stronger effect = higher value; 0 = fully inhibited enzyme, 1 = untreated enzyme; activation factor at 5 µM; P33261; 96,000 tested, under 10 active;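 active = activation factor of at least 2 at 5 µM in the primary screen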
PostGolgi ctrl: yeast control strain growth, post-Golgi counter-screen; efflux-deficient yeast background strain, growth absorbance A615, 16 h; inhibition, % at 10 µM; 5% of 98,000 active
CYP2C9 act: increases human cytochrome P450 2C9 activity | AID 1024 | P11712 | recombinant CYP2C9, luciferin-H conversion, luminescence; stronger effect = higher value; factor 1 = untreated enzyme, 0 = blocked | 1.4% of 96,000 active | activation factor at 5 µM;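 active = activation factor of 2 or more for CYP2C9 at a 5 µM dose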
Each line names hits and unclear results; the compound was inactive in the other large screens. The list is not random: actives were taken first. Their share in the collection is about 32%. Cut-off read from the data, not from the text of the source, unless noted: active = inhibition above about 30%; inactive = the rest.

O=C1C(Cl)=C(NCC2CCCO2)C(=O)N1CCc1ccccc1 (configuration not stated)	CYP2C9 inhib 66, CYP2C19 inh 82
CCOc1cc(-c2c(C#N)c(N)nc3c2CCCC3)ccc1O	CYP2C19 inh 60.7
Cc1nc(N2CCC3(CC2)OCCO3)c2nnn(Cc3ccccc3F)c2n1	CYP2C9 inhib 75.1, CYP2C19 inh 68.7
CCCc1nc2ccccc2n1CCOc1ccccc1	CYP2C19 inh 61.2
Cc1ccc2oc(Nc3nc(C)cc(C)n3)nc2c1	none
CCCCOc1ccccc1NC(=O)CSc1nnnn1C(C)(C)C	CYP2C9 inhib 73.5, CYP2C19 inh 56.1
COc1cc(C(=O)Oc2ccccc2)ccc1OCc1c(C)noc1C	none
O=C(C1CCN(S(=O)(=O)c2ccc3ccccc3c2)CC1)N1CCN(c2ncccn2)CC1	CYP2C19 inh 71
COC(=O)[C@H](Cc1ccccc1)NC(=O)NCc1ccccc1OC	none
Cc1ccc(-c2nn(C)c(=O)c3ccccc23)cc1S(=O)(=O)NCCO	none
COc1cccc(/C=c2/s/c(=C(\C#N)C(=O)N3CCOCC3)n(-c3ccccc3)c2=O)c1	none
CC(C)(C)OC(=O)NCCc1nnc(SCC(N)=O)o1	none
CCOc1ccc(S(=O)(=O)NCCC(=O)NCc2ccco2)cc1	none
Cc1ncc([N+](=O)[O-])n1CC(C)O (configuration not stated)	none
O=C(Nc1ccccc1)Nc1ccc(S(=O)(=O)N2CCCCC2)cc1	PostGolgi ctrl 30.2
CCOC(=O)C1CCN(S(=O)(=O)c2c(C)[nH]c(=O)[nH]c2=O)CC1	none
Cc1cc2c3c(ccc(C)c3n1)N=CN2c1ccccc1	CYP2C9 inhib 56
CC(C)C(=O)NC(Nc1cccc2cccnc12)C(Cl)(Cl)Cl (configuration not stated)	CYP2C9 inhib 63, CYP2C19 inh 59
CC(=O)CCc1ccc2oc(C(=O)O)c(C)c2c1	none
CCOC(=O)C1=C(c2ccccc2)NC(SCC(=O)Nc2cccc(C)c2)=C(C#N)C1c1ccco1 (configuration not stated)	CYP2C9 inhib 92, CYP2C19 inh 60
O=C(NC(=S)Nc1cccc(Cl)c1N1CCCC1)c1ccc(-c2cccc([N+](=O)[O-])c2)o1	none
CCCOC(=O)c1ccc(OCC(O)Cn2c(C)nc3ccccc32)cc1 (configuration not stated)	none
N#CC1=C(c2ccccc2)/C(=C/c2ccccc2)OC1=O	PostGolgi ctrl 51
Oc1ccccc1Nc1ncnc2c1oc1ccccc12	none
Cc1ccccc1C(C(=O)NC1CCCC1)N(C(=O)Cc1cccs1)c1ccc2c(c1)OCCO2 (configuration not stated)	none
CCOc1ccc(OCc2ccc(C(=O)Nc3cccnc3)o2)cc1	none
CCOC(=O)C1=C(C)NC(=O)NC1c1ccc2c(c1)OCCO2 (configuration not stated)	none
Cc1onc(-c2ccccc2)c1C(=O)OCC(=O)Nc1ccc2c(c1)OCO2	CYP2C9 inhib 52, CYP2C19 inh 54
CC(=O)C1=C(O)C=C(c2ccco2)CC1c1ccco1 (configuration not stated)	CYP2C9 inhib 50.9, CYP2C19 inh 50.3
O=C1CC(N2CCN(Cc3ccccc3)CC2)C(=O)N1c1ccc2c(c1)OCCO2 (configuration not stated)	none
Cc1cc(C)n2nc(-c3sccc3-n3cccc3)cc2n1	PostGolgi ctrl 35.1
Cn1cccc1P(=O)(c1cccn1C)c1cccn1C	none
CC(=O)N1c2c(cc(Br)cc2S(=O)(=O)N2CCN(c3ccccn3)CC2)CC1C (configuration not stated)	CYP2C9 inhib 67
COCCn1nnnc1CN(Cc1cccnc1)Cc1cc2cc(OC)ccc2[nH]c1=O	none
NC(=O)c1cccc2c(=O)oc3ccccc3c12	none
O=C1CN(C(=O)c2cnccn2)c2ccccc2N1	none
O=C(CNC(=O)c1ccco1)Nc1cc(Cl)ccc1N1CCOCC1	CYP2C9 inhib 73
c1ccc(CSc2nnc(-c3ccccn3)n2-c2ccccc2)cc1	CYP2C9 inhib 99
COc1ccc(NC(=O)C2CCN(S(=O)(=O)c3c(C)noc3C)CC2)cc1Cl	CYP2C9 inhib 68.3, CYP2C19 inh 78.1
COc1ccc(CC(=O)Nc2cccc(C(=O)O)c2C)cc1	PostGolgi ctrl 34
CN(C(=O)c1ccncc1)c1nnc(-c2cnccn2)s1	CYP2C9 inhib 97, CYP2C19 inh 89
CC(C)CCNC(=O)CN(Cc1ccc2c(c1)OCO2)C(=O)Cn1nnc(-c2cccs2)n1	CYP2C9 inhib 92
CCn1c(CNc2nc3ccccc3n2C(C)C)nc2ccccc21	CYP2C9 inhib 82, CYP2C19 inh 82
COC(=O)CCCC(=O)N1CCOCCN(C(=O)CCCC(=O)OC)CCOCC1	none
O=C1CCC(=O)N1c1nc2nc(-c3ccccc3)cc(-c3ccccc3)n2n1	none
CC(C)(C)n1cnc2cc(NS(=O)(=O)c3ccc(Br)cc3)ccc21	CYP2C9 inhib 98.6, CYP2C19 inh 100.3
CCOP(=O)(c1ccc(N(C)C)cc1)C(O)c1ccccc1OC (configuration not stated)	none
CC1(C)CC(=O)C2=C(C1)OC(N)=C(C#N)C2CCc1ccccc1 (configuration not stated)	none (no result: CYP2C9 inhib, CYP2C19 inh, CYP2C19 activ, CYP2C9 act)
NS(=O)(=O)c1ccc(CCNC(=O)C2CCCCN2S(=O)(=O)c2ccccc2)cc1 (configuration not stated)	CYP2C9 inhib 66.1
COc1ccc(CN(C(=O)Cc2c[nH]c3ccccc23)C(C(=O)NC2CCCCC2)c2ccc(C)o2)cc1 (configuration not stated)	CYP2C9 inhib 94.4, CYP2C19 inh 92.9
O=C(CSc1nnc(-c2cccs2)n1-c1ccccc1)N1CCCc2ccccc21	CYP2C9 inhib 85
OCCN1CCOCCN(CCO)CCN(CCO)CC1	none
CCOC(=O)C(NCc1ccccc1OC)(NC(C)=O)C(F)(F)F (configuration not stated)	none
CCc1ccccc1NS(=O)(=O)c1ccc(SC)cc1	CYP2C19 inh 81
COc1ccc(Cl)cc1C(=O)NC(=S)Nc1cc(-c2nc3ccccc3[nH]2)ccc1C	PostGolgi ctrl 35 (no result: CYP2C9 inhib, CYP2C19 inh, CYP2C19 activ, CYP2C9 act)
CN(C)C(=O)COC(=O)/C=C/c1ccccc1[N+](=O)[O-]	CYP2C9 act 2.1
COc1ccc(C)cc1NC(=O)CSc1nnc(-c2ccco2)n1N	none
CC(=O)Nc1cccc(C(=O)OC(C(=O)c2ccc(C)cc2)c2ccccc2)c1 (configuration not stated)	CYP2C9 inhib 76, PostGolgi ctrl 33
COc1ccc(OC)c(-c2cc(C(=O)Nc3cc(C)n(Cc4ccc(Cl)cc4)n3)no2)c1	none
Clc1c(-c2nnc3n2CCCCC3)sc2ccccc12	none
CCCC1=C(C(=O)OCC)C(c2ccc(NC(C)=O)cc2)NC(=O)N1 (configuration not stated)	none
CNC(=O)CN(C1CCCCC1)S(=O)(=O)c1ccc(F)cc1	CYP2C19 inh 65.7
CCOC(=O)c1c(C)[nH]c(C(=O)COC(=O)c2oc3ccc(OC)cc3c2C)c1C	none
Cc1ccc(SCc2nc3ccccc3n2CC(=O)Nc2c(C)cccc2C)cc1	none
CCn1c(SCC(=O)c2ccc(C)cc2)nnc1-c1ccoc1C	CYP2C19 inh 98
CCCc1cc(Nc2ccccc2OCC)n2ncnc2n1	none
